Data published in PubChem BioAssay (NCI).
This is part of a sample that, as a whole, favours compounds with a hit. Of some 83,000 tested, about 20% had one in any assay.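 Plates (96-well) were seeded with cells, treated with compound at one concentration, and incubated for 48 hours before percent growth was determined.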 Values without a mark were called inactive. Active and inactive are the calls of the source. Rule for the calls: active = growth percent below 10; inactive = the rest.

tested on: HCT-15 colon; experiment: NCI-60 one-dose screen, 48 h (100 = growth as untreated, 0 = no growth, -100 = all killed); conditions: 10 µM unless noted

SMILES	growth
COc1ccc(C(=O)Nc2ncc(Cc3cccc(Cl)c3)s2)cc1OC	23.4%
CN[C@]12CC3(C=CC(=O)C=C3)O[C@@]1(Cc1ccc(OC)cc1)N(C)C(=O)N2	4.25% (active)
Cc1nc2c(=O)[nH]c(SCC(=O)Nc3cccc(F)c3)nc2[nH]c1=O	102%
O=S(=O)(Nc1ccc(Cl)cc1)c1ccc(-c2cnc(C3CC3)o2)cc1	27.9%
C=CCn1c(SCC(=O)Nc2ccc(C(=O)/C=C/c3ccc(Cl)cc3)cc2)nnc1-c1cc(-c2ccc(S(N)(=O)=O)cc2)nc2ccccc12	96.5%
CCN1C(=O)N(CC)C2C1NN=c1s/c(=C\c3ccc(Cl)cc3Cl)c(=O)n12 (stereo not given)	9.51% (active)
COC(=O)[C@H]1CCCN1C[C@@H](O)CN1C(=O)/C(=C\c2cc(OC)c(OC)c(OC)c2)c2ccccc21	98%
CN(C)CCCC1(c2ccc(F)cc2)OCc2cc(-c3cccc4[nH]ccc34)ccc21 (stereo not given)	7.57% (active)
O=C1Nc2ccc(Br)cc2/C1=N/c1n[nH]c(=S)s1	99.1%
CCOC(=O)c1cc(-c2ccc([N+](=O)[O-])cc2)n(-c2ccc(C(=O)O)c(O)c2)c1C	50.2%
COc1ccc(-c2nn(-c3ccccc3)cc2/C=C2/SC(=S)N(C)C2=O)cc1	74.2%
O=C1c2cccnc2C(=O)c2c1c(C(=O)NCCn1ccnc1)c1ccccn21	30.3%
N#C/C(=C\c1ccc2ccccc2c1)c1cc2ccccc2[nH]1	22.5%
Cc1noc(C)c1C(=O)OCc1coc2ccccc2c1=O	52.5%
CN(C)CCNc1nc2c3cc(Cl)ccc3nn2c2ccccc12	41.2%
CC(=O)N1N=C(c2ccc(Nc3nc(Nc4ccc(Cl)cc4)nc(Nc4ccc(Cl)cc4)n3)cc2)CC1c1ccco1 (stereo not given)	85.7%
CSc1nc2sc3c(c2c(=O)n1-c1ccc([N+](=O)[O-])cc1)CCCCC3	94.6%
Cc1cc(N)c2cc(NC(=O)/C=C\c3ccccc3Cl)ccc2n1	10.9%
CCN(C(=O)N1CCN(c2cc3c(cc2F)c(=O)c(C(=O)O)cn3C2CC2)CC1)c1nc(-c2ccc(Cl)cc2)cs1	10.2%
COC(=O)c1cc(-c2ccc(S(C)(=O)=O)cc2)[nH]c1N/N=C/c1c(Cl)cccc1Cl	26.2%

SMILES	growth
NC(=O)c1c(NC(=O)c2ccccc2)sc2c1CCC(=O)C2	12.4%
Cc1ccc(C2=Nc3c(N)ncnc3NC(c3ccc4c(c3)OCO4)C2)cc1 (stereo not given)	34.6%
COc1ccc(-c2nc(SCC(C)C)nc(N/N=C\c3ccc(F)cc3)c2C#N)cc1	85.3%
COc1ccc(C(c2cc(OC)c(OC)c(OC)c2)N2CCN(c3ccccc3)CC2)cc1 (stereo not given)	67.6%
CCCC(=O)NC(c1ccc2c(c1)OCO2)c1ccc2cccnc2c1O (stereo not given)	35%
OCCNCCCOc1ccc2ncnc(Nc3ccc(Oc4cccc(C(F)(F)F)c4)c(Cl)c3)c2c1	-23.8% (active)
COC(=O)CCC(=O)C(=O)OC	16.6% [10 mM]
CS(=O)(=O)Nc1cc(-c2ccc3ncnc(Nc4c(Cl)ccc5c4OCO5)c3c2)cnc1Cl	-18% (active)
O=C1c2c(c3c4ccc(Br)cc4oc3c3[nH]c4ccccc4c23)C(=O)N1O	19%
O=C1/C(=C/c2ccc(-c3ccc(Br)cc3)o2)SC(=S)N1CCc1ccc(O)cc1	78.9%
CCN(CC)CCSc1nc(-c2ccccc2)c(C#N)c(=O)[nH]1	117%
O=C(CCCCCCN1CC(=O)N2[C@H](c3cc(Br)cs3)c3[nH]c4ccccc4c3C[C@H]2C1=O)NO	96.9%
C#Cc1cccc(Nc2ncnc3ccc(-c4cnc(N)nc4)cc23)c1	23.1%
O=C(c1ccc(Cl)cc1)N1CCN(c2ccnc3cc(Cl)ccc23)CC1	95.5%
COc1ccc(/C=C2\C(=O)N=C3N2NC(c2cc(Br)ccc2O)C=C(C)N3c2ccccc2)cc1 (stereo not given)	103%
O=C(NCCCCNC(=O)OCc1ccc2c(Cl)cc(Cl)c(O)c2n1)OCc1ccc2c(Cl)cc(Cl)c(O)c2n1	13%
CCCCCCCCCCCCCCCCCCOc1ccccc1CC(=O)NCC[N+]1(C)CCCC1	93.9%
C=C1CC[C@@H]2[C@](C)(COC(C)=O)[C@H](OC(C)=O)CC[C@@]2(C)[C@@H]1CC(Sc1ccccc1)C1=CCOC1=O (stereo not given in full)	-38.4% (active)
COc1cc(CNS(=O)(=O)c2ccc(C)cc2)ccc1OCc1cn(-c2ccc(Br)cc2)nn1	103%
CC(=O)Cc1nsc(NC(=O)c2cc(-c3cc(Cl)cc(Cl)c3)oc2C)n1	99.4%

tested on: HT29 colon; experiment: as above; conditions: 10 µM unless noted

SMILES	growth
COc1ccc(C(=O)Nc2ncc(Cc3cccc(Cl)c3)s2)cc1OC	9.89% (active)
CN[C@]12CC3(C=CC(=O)C=C3)O[C@@]1(Cc1ccc(OC)cc1)N(C)C(=O)N2	7.83% (active)
Cc1nc2c(=O)[nH]c(SCC(=O)Nc3cccc(F)c3)nc2[nH]c1=O	107%
O=S(=O)(Nc1ccc(Cl)cc1)c1ccc(-c2cnc(C3CC3)o2)cc1	15.4%
C=CCn1c(SCC(=O)Nc2ccc(C(=O)/C=C/c3ccc(Cl)cc3)cc2)nnc1-c1cc(-c2ccc(S(N)(=O)=O)cc2)nc2ccccc12	97.4%
CCN1C(=O)N(CC)C2C1NN=c1s/c(=C\c3ccc(Cl)cc3Cl)c(=O)n12 (stereo not given)	2.8% (active)
COC(=O)[C@H]1CCCN1C[C@@H](O)CN1C(=O)/C(=C\c2cc(OC)c(OC)c(OC)c2)c2ccccc21	110%
CN(C)CCCC1(c2ccc(F)cc2)OCc2cc(-c3cccc4[nH]ccc34)ccc21 (stereo not given)	-31.3% (active)
O=C1Nc2ccc(Br)cc2/C1=N/c1n[nH]c(=S)s1	104%
CCOC(=O)c1cc(-c2ccc([N+](=O)[O-])cc2)n(-c2ccc(C(=O)O)c(O)c2)c1C	44.2%
COc1ccc(-c2nn(-c3ccccc3)cc2/C=C2/SC(=S)N(C)C2=O)cc1	64.6%
O=C1c2cccnc2C(=O)c2c1c(C(=O)NCCn1ccnc1)c1ccccn21	7.18% (active)
N#C/C(=C\c1ccc2ccccc2c1)c1cc2ccccc2[nH]1	10.9%
Cc1noc(C)c1C(=O)OCc1coc2ccccc2c1=O	66%
CN(C)CCNc1nc2c3cc(Cl)ccc3nn2c2ccccc12	21.4%
CC(=O)N1N=C(c2ccc(Nc3nc(Nc4ccc(Cl)cc4)nc(Nc4ccc(Cl)cc4)n3)cc2)CC1c1ccco1 (stereo not given)	97.8%
CSc1nc2sc3c(c2c(=O)n1-c1ccc([N+](=O)[O-])cc1)CCCCC3	92.6%
Cc1cc(N)c2cc(NC(=O)/C=C\c3ccccc3Cl)ccc2n1	-64.4% (active)
CCN(C(=O)N1CCN(c2cc3c(cc2F)c(=O)c(C(=O)O)cn3C2CC2)CC1)c1nc(-c2ccc(Cl)cc2)cs1	5.63% (active)
COC(=O)c1cc(-c2ccc(S(C)(=O)=O)cc2)[nH]c1N/N=C/c1c(Cl)cccc1Cl	14.5%

SMILES	growth
NC(=O)c1c(NC(=O)c2ccccc2)sc2c1CCC(=O)C2	9.53% (active)
Cc1ccc(C2=Nc3c(N)ncnc3NC(c3ccc4c(c3)OCO4)C2)cc1 (stereo not given)	14.1%
COc1ccc(-c2nc(SCC(C)C)nc(N/N=C\c3ccc(F)cc3)c2C#N)cc1	90.5%
COc1ccc(C(c2cc(OC)c(OC)c(OC)c2)N2CCN(c3ccccc3)CC2)cc1 (stereo not given)	63.5%
CCCC(=O)NC(c1ccc2c(c1)OCO2)c1ccc2cccnc2c1O (stereo not given)	25.4%
OCCNCCCOc1ccc2ncnc(Nc3ccc(Oc4cccc(C(F)(F)F)c4)c(Cl)c3)c2c1	-13.3% (active)
COC(=O)CCC(=O)C(=O)OC	-9.41% [10 mM] (active)
CS(=O)(=O)Nc1cc(-c2ccc3ncnc(Nc4c(Cl)ccc5c4OCO5)c3c2)cnc1Cl	-12.9% (active)
O=C1c2c(c3c4ccc(Br)cc4oc3c3[nH]c4ccccc4c23)C(=O)N1O	8.99% (active)
O=C1/C(=C/c2ccc(-c3ccc(Br)cc3)o2)SC(=S)N1CCc1ccc(O)cc1	76.8%
CCN(CC)CCSc1nc(-c2ccccc2)c(C#N)c(=O)[nH]1	142%
O=C(CCCCCCN1CC(=O)N2[C@H](c3cc(Br)cs3)c3[nH]c4ccccc4c3C[C@H]2C1=O)NO	50.7%
C#Cc1cccc(Nc2ncnc3ccc(-c4cnc(N)nc4)cc23)c1	48%
O=C(c1ccc(Cl)cc1)N1CCN(c2ccnc3cc(Cl)ccc23)CC1	81.7%
COc1ccc(/C=C2\C(=O)N=C3N2NC(c2cc(Br)ccc2O)C=C(C)N3c2ccccc2)cc1 (stereo not given)	106%
O=C(NCCCCNC(=O)OCc1ccc2c(Cl)cc(Cl)c(O)c2n1)OCc1ccc2c(Cl)cc(Cl)c(O)c2n1	103%
CCCCCCCCCCCCCCCCCCOc1ccccc1CC(=O)NCC[N+]1(C)CCCC1	8.69% (active)
C=C1CC[C@@H]2[C@](C)(COC(C)=O)[C@H](OC(C)=O)CC[C@@]2(C)[C@@H]1CC(Sc1ccccc1)C1=CCOC1=O (stereo not given in full)	-39.3% (active)
COc1cc(CNS(=O)(=O)c2ccc(C)cc2)ccc1OCc1cn(-c2ccc(Br)cc2)nn1	105%
CC(=O)Cc1nsc(NC(=O)c2cc(-c3cc(Cl)cc(Cl)c3)oc2C)n1	102%
